Shown are actives, neighbours in structure and some others; about 1% of the full set was active somewhere.
SSB-PriA inh: K. pneumoniae PriA-SSBct interaction inhibition. 430,000 compounds, 0.6% hits. AlphaScreen SSBct-PriA binding, biotinylated peptide. inhibition, % at 33 µM; in the data active = inhibition mostly above about 37%, no sharp cut-off; inactive = mostly below about 20%;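 note: plate controls were negative control peptide for no effect and reference peptide for full effect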
Mtb betalactam: beta-lactam sensitization of Mtb H37Rv; M. tuberculosis H37Rv growth with meropenem, percent inhibition; 330,000 compounds, 0.27% hits; inhibition, % at 25 µM; call rule not given here;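 note: growth measured after seven days incubation then overnight dye step; 0% = bacteria only wells and 100% = bacteria with antibiotic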
Sa RN4220 lethal: kills Staphylococcus aureus RN4220. S. aureus RN4220 growth, OD600, 16 h. 330,000 compounds, 0.33% hits. inhibition, % (test concentration not listed). AID 1259311; in the data active = inhibition above about 85%;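 note: plate controls were untreated cells for no effect and reference antibiotic for full effect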
ugtP null kill: compounds lethal to S. aureus RN4220 ugtP deletion mutant. 330,000 compounds, 0.54% hits. OD600 growth, 16 h. growth inhibition, % (no concentration beside the values); in the data active = growth inhibition above about 68%;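 note: plate controls were untreated wells for no effect and antibiotic for full effect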
Mtb hypoxia rep: Mtb hypoxia fluorescent reporter inhibition; M. tuberculosis hypoxia-regulated fluorescent reporter, fluorescence; fluorescence inhibition, % (concentration not given with the values); 300,000 compounds, 0.1% hits; AID 1159583; in the data active = fluorescence inhibition mostly above about 23%, no sharp cut-off; inactive = mostly below about 17%
Active calls of the source: *; i = inactive; u = inconclusive; x = not tested or not shown; + = active, no number.

SMILES	SSB-PriA inh	Mtb betalactam	Sa RN4220 lethal	ugtP null kill	Mtb hypoxia rep
O=C(Nc1nnc(C2=COCCO2)o1)c1cccc(Cl)c1	2	x	x	x	x
CCCc1ccc(C2C3=C(CC(C)(C)CC3=O)NC3=C2C(=O)c2ccccc23)cc1 (stereo not given)	47*	100	-6	-15	-2
CC(=O)N1c2ccc(S(=O)(=O)N3CCN(c4ccccn4)CC3)cc2C[C@@H]1C	-3	x	x	x	x
O=c1c2c(nc3ccccn13)CCN(S(=O)(=O)c1ccc3c(c1)CCCC3)C2	-9	x	x	x	x
CC(C)(C)C1=Nn2c(nnc2-c2ccccn2)SC1	90*	13	1	-2	5
Cc1ccc(C)c(C(O)=C2C(=O)C(=O)N(CCN3CCOCC3)C2c2ccco2)c1 (stereo not given)	6	x	x	x	x
CCN1CCCc2cc(CCNC(=O)C(=O)Nc3cccc(NC(C)=O)c3)ccc21	54*	x	x	x	x
CCCCCCCCCCCCCCCCCC(=O)N/N=C/c1ccc(Sc2cccc3cccnc23)o1	+	x	x	x	x
O=c1c2ccccc2nc(/C=C/c2ccc([N+](=O)[O-])o2)n1-c1ccc(O)cc1	-8	x	99*	100*	5
CC=CC(=O)Nc1cccc(C2=NOC3(C2)CC(C(N)=O)N(C(=O)c2cc([N+](=O)[O-])cc([N+](=O)[O-])c2)C3)c1 (stereo not given)	x	x	1	1	40*
O=C(Oc1c(Cl)cc(Cl)c2cccnc12)c1cccc([N+](=O)[O-])c1	30	98	97*	97*	-3
COc1ccccc1C(CNc1ccc(S(=O)(=O)N2CCCC2)cc1[N+](=O)[O-])N(C)C (stereo not given)	-4	-8	1	0	1
Cc1ccc(C2CC(=O)Nc3c2ccc2ccccc32)cc1[N+](=O)[O-] (stereo not given)	42*	-3	x	x	x
Cc1ccc2c(c1)c(C1=c3ccccc3=NC1=O)c(O)n2C	-7	99	98*	97*	24
O=C(NCCn1nc(-c2ccccn2)c2c1CCCC2)c1cc(=O)c2ccccc2o1	-3	x	x	x	x
COc1cc(-n2c(=S)[nH]c3ccccc3c2=O)c(Cl)cc1Cl	3	-5	-5	-58	x
Cc1ccc(OCCn2c(CN3CCCCC3)nc3ccccc32)cc1C	-3	x	x	x	x
NNc1ncnc2c1cnn2-c1ccccc1	64*	100	-15	19	6
CN1C(=O)C(C)(C)COc2ccc(NC(=O)COc3ccc(Cl)cc3Cl)cc21	0	x	x	x	x
O=C(Nc1ccccc1F)c1cc(C2CCN(C(=O)c3c[nH]c(=O)c(Cl)c3)CC2)[nH]n1	98*	x	x	x	x
C[C@](O)(CNC(=O)C(=O)Nc1ccc(F)cc1F)c1ccco1	-8	x	x	x	x
CCCCNc1c(-c2cccc(-c3ccc(OC)cc3)c2)nc2cc(C)ccn12	53*	98	2	9	11
COc1cncc(OC2CCCN(C(=O)Cn3cccn3)C2)n1 (stereo not given)	-16	x	x	x	x
CCCCCCCCn1c(NS(=O)(=O)c2ccccc2)c(S(=O)(=O)c2ccccc2)c2nc3ccccc3nc21	60*	x	x	x	x
CCCN1CCCc2cc(CCNC(=O)c3ccccc3F)ccc21	68*	x	x	x	x
SMILES	SSB-PriA inh	Mtb betalactam	Sa RN4220 lethal	ugtP null kill	Mtb hypoxia rep
Cc1ccnc2c(O)cccc12	-1	x	x	x	x
Cn1cc(-c2cccc(C(F)(F)F)c2)cc(C#N)c1=O	53*	-3	5	11	-5
CC(=O)c1ccc(C(=O)N(CCn2cccn2)c2nc3c(C)cc(C)cc3s2)cc1	-5	x	x	x	x
CCN(CC)S(=O)(=O)c1ccc(C(=O)Nc2nnc(Cc3cccs3)o2)cc1	41	x	x	x	x
CC(C)Oc1cc(-n2c(=S)[nH]c3ccccc3c2=O)c(Cl)cc1Cl	0	87	100*	101*	x
COc1ccc(NC(=O)CC(NCc2ccccn2)C(=O)O)cc1 (stereo not given)	-8	-6	5	9	13
CCCCCCc1nnc(NC(=O)OCC)s1	-7	-5	3	2	45*
COC(=O)c1cccc2nc3c(C(C)O)cccc3nc12 (stereo not given)	42*	-6	1	4	x
COc1cc2ncc(C#N)c(N3CCC(C(=O)NCc4ccc(SC)cc4)CC3)c2cc1OC	-1	x	x	x	x
CCCCCCCCCCCCCCCC[N+](C)(C)C	-4	62	100*	100*	3
O=C(CCc1ccccc1)NNC(=S)NC(=O)c1ccccc1	9	97	40	9	4
O=C(OCC(=O)c1c[nH]c2ccccc12)c1ccc([N+](=O)[O-])s1	0	100	85	101*	14
Cc1cc(NC(=O)CN2CCC(c3nn(C)c(=O)n3C3CC3)CC2)no1	15	x	x	x	x
CC(C)c1cc(NCCOCCO)n2c(nc3ccccc32)c1C#N	39*	4	3	-4	6
Brc1cc(Br)c2nc3c(cc2c1)CCC3	-33	46	11	-3	54*
Cc1ccc(S(=O)(=O)N2[C@@H](c3ccc(Br)cc3)C(C(=O)O)=CC[C@H]2c2ccc(C(C)C)cc2)cc1	-11	5	5	80	-1
CCN1CCN(c2ccc(NC(=O)c3ccc([N+](=O)[O-])o3)cc2Cl)CC1	-6	x	100*	99*	11
NCc1ccnc(-c2ccccn2)n1	126*	x	x	x	x
COc1ccc(C(=O)NNC(=S)NC(=O)c2ccc(F)cc2)cc1Br	-3	95	81	85*	-1
O=C(Nc1nnc(-c2ccc(Br)cc2)o1)c1cc(Cl)sc1Cl	7	x	x	x	x
O=C(NCc1cnn2ccccc12)c1ccc(S(=O)(=O)N2CCCCC2)cc1	-8	x	x	x	x
O=C(Nc1nc(-c2ccccn2)cs1)c1ccc(Cl)c(S(=O)(=O)N2CCCCCC2)c1	52	x	x	x	x
CC(Cc1ccoc1)NC(=O)Nc1c(F)cccc1F (stereo not given)	9	x	x	x	x
CC1CCC(C(C)C)C(OC(=O)COC(=O)c2ccccc2N)C1 (stereo not given)	-16	23	-1	94*	7
COc1ccc(OC)c(-c2cc(C(=O)NCC#CCOc3ccc4c(c3)OCO4)n(C)n2)c1	53*	x	x	x	x
SMILES	SSB-PriA inh	Mtb betalactam	Sa RN4220 lethal	ugtP null kill	Mtb hypoxia rep
O=C(NC1(C(F)(F)F)NC(=O)N(Cc2ccccc2)C1=O)c1cccnc1 (stereo not given)	15	-10	3	-2	-3
COc1cccc(-c2nnc(NC(=O)c3cccc(F)c3)o2)c1	-3	97	98*	98*	-2
Oc1ccc(/C=N/Nc2ccnc3cc(Cl)ccc23)cc1O	x	1	x	x	x
CSc1nccc(-c2nn(-c3ccc(C)cc3)ccc2=O)n1	77*	0	4	1	x
Cc1ccccc1OCc1n(CC(=O)OC2CC(C)CCC2C(C)C)c2ccccc2[n+]1C (stereo not given)	15	99	100*	101*	x
O=C(c1cc(-c2ccccc2)on1)N1Cc2cncnc2C1	-10	x	x	x	x
CC(C)C1OC2c3cccc4cccc(c34)C2N1c1ccccc1 (stereo not given)	-12	-9	-3	90*	1
Cc1ccc(-c2ccc(N3CCN(C(=O)c4ccc5c(c4)OCO5)CC3)nn2)c(C)c1	-14	x	x	x	x
O=C(Nc1ccc(-c2ccc3nnc(-c4ccccn4)n3n2)cc1)c1cccc2ccccc12	-19	x	x	x	x
CC(=NNc1ccc(C(=O)c2c(C)cc3ccccn23)cc1[N+](=O)[O-])c1ccc(O)cc1	2	x	12	-1	3
CCOc1ccc(S(=O)(=O)NC2CC(C)(C)NC(C)(C)C2)c(OCC)c1	7	x	x	x	x
Cc1cc(OCCn2cc(/C(N)=N/O)c3ccccc32)ccc1Cl	x	0	11	93*	3
CCS(=O)(=O)N1CCCc2cc(NC(=O)N3CCNC3=O)ccc21	-2	x	x	x	x

Screens: PubChem, several laboratories
